Values without a mark were called inactive. The source made the active and inactive calls.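 The calls were made as follows: active = activity change under -35% in any replicate well, with more than 20 beads read in that well; inactive = the rest.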
Target: Caspase recruitment domain-containing protein 9 (Homo sapiens) + E3 ubiquitin-protein ligase TRIM62 (Homo sapiens) (UniProt Q9H257+Q9BVG3)
Assay: CARD9/TRIM62 protein interaction inhibitors – cell lysate, HEK293FT lysates, Luminex bead ELISA, primary screen (AID 1259341);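 also: PE anti-Flag signal of Flag-CARD9 captured by myc-TRIM62 beads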
Conditions: PE fluorescence, hits give low values, concentration not given here

Chain of Caspase recruitment domain-containing protein 9 (Homo sapiens) + E3 ubiquitin-protein ligase TRIM62 (Homo sapiens) (Q9BVG3 whole entry, looked up, the tested form may be a part): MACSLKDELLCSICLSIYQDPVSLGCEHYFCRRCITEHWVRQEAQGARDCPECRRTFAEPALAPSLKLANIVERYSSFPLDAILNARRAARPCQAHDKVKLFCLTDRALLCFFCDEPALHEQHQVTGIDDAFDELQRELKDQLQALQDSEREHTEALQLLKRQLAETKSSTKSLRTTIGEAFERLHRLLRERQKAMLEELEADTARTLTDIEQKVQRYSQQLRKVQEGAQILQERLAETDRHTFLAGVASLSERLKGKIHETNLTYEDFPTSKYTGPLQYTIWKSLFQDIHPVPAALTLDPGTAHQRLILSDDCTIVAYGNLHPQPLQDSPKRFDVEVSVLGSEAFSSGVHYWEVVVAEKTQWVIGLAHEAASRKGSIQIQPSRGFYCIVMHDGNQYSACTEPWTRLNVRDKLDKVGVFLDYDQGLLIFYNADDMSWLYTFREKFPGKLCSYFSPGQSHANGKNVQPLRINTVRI
Chain of Caspase recruitment domain-containing protein 9 (Homo sapiens) + E3 ubiquitin-protein ligase TRIM62 (Homo sapiens) (Q9H257 whole entry, looked up, the tested form may be a part): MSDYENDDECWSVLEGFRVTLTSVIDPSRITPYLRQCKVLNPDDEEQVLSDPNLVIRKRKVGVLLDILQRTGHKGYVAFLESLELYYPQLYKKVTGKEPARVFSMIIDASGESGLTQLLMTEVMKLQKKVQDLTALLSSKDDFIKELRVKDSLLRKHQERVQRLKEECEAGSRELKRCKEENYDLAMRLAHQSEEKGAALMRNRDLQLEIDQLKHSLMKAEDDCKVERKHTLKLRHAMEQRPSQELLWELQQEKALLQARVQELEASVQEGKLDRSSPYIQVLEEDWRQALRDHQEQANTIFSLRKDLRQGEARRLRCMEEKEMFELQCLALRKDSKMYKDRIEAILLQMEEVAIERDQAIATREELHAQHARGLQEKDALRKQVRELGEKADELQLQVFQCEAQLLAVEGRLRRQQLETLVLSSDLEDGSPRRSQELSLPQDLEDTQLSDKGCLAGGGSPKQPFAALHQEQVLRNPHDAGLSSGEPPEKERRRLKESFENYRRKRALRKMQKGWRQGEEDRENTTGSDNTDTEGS

Row | SMILES | activity change, negative = inhibition
1 | COc1ccc(-c2ccc(CCC(=O)O)o2)cc1 | -0.268%
2 | CC(C)C(CC(=O)NCc1ccco1)c1ccco1 (stereo not given) | -8.54%
3 | CCc1nc(OCc2ccco2)c2sc3nc4c(cc3c2n1)COC(C)(C)C4 | -2.36%
4 | CCOC(=O)c1[nH]c(Cc2[nH]c(C(=O)OCC)c(C)c2C)c(C)c1C | -0.0423%
5 | N#CCSc1nc2c(c(=O)n1Cc1ccco1)C1(CCCC1)Cc1ccccc1-2 | -5.29%
6 | O=c1oc(/C=C/c2ccc([N+](=O)[O-])s2)nc2ccccc12 | -7%
7 | COc1ccc2nc(-c3ccco3)c(-c3ccco3)nc2c1 | -3.64%
8 | Cc1noc(C)c1S(=O)(=O)Nc1ccc2c(c1)C(=O)N([C@H](C)CO)C[C@H](C)[C@@H](CN(C)C(=O)C1CCCCC1)OCCCC[C@H](C)O2 | 7.66%
9 | Cn1ncc2c(NNC(=O)c3cc(O)cc(O)c3)ncnc21 | 1.25%
10 | CC1(C)Cc2ccccc2-c2nc(-c3ccccc3)oc(=O)c21 | -0.338%
11 | Cc1ccc(-c2nc(C)sc2CC(=O)NCc2ccco2)cc1 | -1.34%
12 | Cc1cccc(NC(=O)Cc2coc3ccc4ccccc4c23)n1 | -0.738%
13 | O=C(O)C1Oc2cc3ccccc3cc2O1 | -13.6%
14 | O=C(COC(=O)c1ccc(S(=O)(=O)NCc2ccco2)cc1)Nc1ccc(Cl)cn1 | -0.897%
15 | Cc1ccc(C2CC(=O)C3=C(C2)Nc2ccccc2NC3c2cccnc2)cc1 (stereo not given) | -0.28%
16 | Nc1cc2c(cc1-n1cccc1)OCCO2 | 4.12%
17 | COC[C@]1(O)CCN(C(=O)CCN(C)S(C)(=O)=O)CC1(C)C | -0.387%
18 | Cc1ncnc(N2CCC(c3nccn3Cc3cccnc3)CC2)c1C | -10.5%

Row | SMILES | activity change, negative = inhibition
19 | O=S(=O)(c1ccccc1)N1CC2CN(Cc3ccc(O)cc3)C2C1 (stereo not given) | -21%
20 | C[C@H](CO)N1C[C@H](C)[C@@H](CN(C)C(=O)C2CCCCC2)OCCCC[C@H](C)Oc2ccc(NS(=O)(=O)c3ccc(F)cc3)cc2C1=O | 9.27%
21 | Cc1ccc(C)n1NC(=O)c1ccccc1O | 1.19%
22 | CCCC(=O)NCc1ccc2c(c1)cc(C)n2C | 7.86%
23 | On1c(-c2ccco2)nc2c1CCc1nonc1-2 | -2.2%
24 | O=C(NCCc1ccco1)c1ccc(OCc2cn3ccccc3n2)cc1 | 0.111%
25 | Cc1cc(C(=O)Nc2nc3c(s2)CCc2ccccc2-3)no1 | 3.92%
26 | O=C(O)c1cc(-c2ccc(-c3ccc(F)cc3)o2)nc2ccccc12 | -7.53%
27 | O=C(Nc1ccc2c(c1)nc1n2CCN(C2CCCCC2)C1)c1ccco1 | -2.69%
28 | Cc1ccc(Nc2nc(C(=O)Nc3ccc(Br)cc3)nc3ccccc23)cc1 | 4.69%
29 | Cc1ccc(N2NC(c3ccc(Br)cc3)=CCC2=O)cc1 | -5.75%
30 | O=C(Cc1ccc(S(=O)(=O)N2CCOCC2)s1)Nc1nc2c(s1)CCCC2 | -0.777%
31 | CCN1CCN(C(=O)c2cc(-c3ccco3)nc3ccccc23)CC1 | 4.84%
32 | NC(=O)C1(N2CCCCC2)CCN(c2ccc(NC(=O)c3cccc(Cl)c3)cc2C(=O)O)CC1 | -49% (active)
33 | C[C@H](CO)N1C[C@H](C)[C@@H](CN(C)C(=O)C2CCCCC2)OCCCC[C@H](C)Oc2ccc(NS(C)(=O)=O)cc2C1=O | 9.86%
34 | CCC1c2ccc(C)n2CCN1C(=O)Nc1ccccc1C(=O)OC (stereo not given) | 22.8%
35 | CCc1oc2ccccc2c1C(=O)CCN1CCCCC1 | 2.4%

— PubChem BioAssay AID1259341 (Broad Institute, 2017)
